# Source: PubChem BioAssay AID991 (National Center for Advancing Translational Sciences (NCATS), 2007)
# The source made the active and inactive calls. How the calls were made is not given here.
# Target: Microtubule-associated protein tau (Homo sapiens) (UniProt P10636)
# Test: Tau Fibrillization assay
# Settings: His6-htau40 arachidonic acid fibrillization, TEM filament length; at 0.72 µM; stronger effect = lower value
# Text: NIH Molecular Libraries Screening Centers Network [MLSCN] NIH Chemical Genomics Center [NCGC] MLSCN Grant: 1 X01 MH079825-01 Assay Provider: Jeffrey A. Kuret, Ohio State University NCGC Assay Overview: A number of solution-based assays are available for quantifying the amount of aggregated protein, such as fluorescence spectroscopy, sedimentation, and static and laser light scattering. However, none of these methods allows direct visualization of filaments. Transmission electron microscopy (TEM) can complement these solution-based assays by providing information on filament morphology and length distributions. In vitro fibrillization of htau40 was performed in the presence or absence of selected compounds. The resultant filaments were detected after absorption onto formvar and carbon coated grids and examined by TEM. Random digital images of each experimental condition were obtained, imported into imaging software, and quantified for filament length and number.
# NCGC Assay Protocol Summary Aggregation of His6-htau40 (5 uM final concentration) in assembly buffer was induced with arachidonic acid (50 uM final concentration) in the presence or absence of selected library compounds. Each compound was tested at IC50 and four times the IC50values as determined by the tau ThS binding assay. After incubation (18 h at 37 degrees Celsius), reactions were diluted 5-fold in distilled water and assayed by transmission electron microscopy as described previously (Necula and Kuret, 2004). […] 28(3), 251-60. Necula, M., Chirita, C. N., and Kuret, J. (2003) J. Biol. Chem. 278, 46674-46680.
# Chain of Microtubule-associated protein tau (Homo sapiens) (P10636 whole entry, looked up): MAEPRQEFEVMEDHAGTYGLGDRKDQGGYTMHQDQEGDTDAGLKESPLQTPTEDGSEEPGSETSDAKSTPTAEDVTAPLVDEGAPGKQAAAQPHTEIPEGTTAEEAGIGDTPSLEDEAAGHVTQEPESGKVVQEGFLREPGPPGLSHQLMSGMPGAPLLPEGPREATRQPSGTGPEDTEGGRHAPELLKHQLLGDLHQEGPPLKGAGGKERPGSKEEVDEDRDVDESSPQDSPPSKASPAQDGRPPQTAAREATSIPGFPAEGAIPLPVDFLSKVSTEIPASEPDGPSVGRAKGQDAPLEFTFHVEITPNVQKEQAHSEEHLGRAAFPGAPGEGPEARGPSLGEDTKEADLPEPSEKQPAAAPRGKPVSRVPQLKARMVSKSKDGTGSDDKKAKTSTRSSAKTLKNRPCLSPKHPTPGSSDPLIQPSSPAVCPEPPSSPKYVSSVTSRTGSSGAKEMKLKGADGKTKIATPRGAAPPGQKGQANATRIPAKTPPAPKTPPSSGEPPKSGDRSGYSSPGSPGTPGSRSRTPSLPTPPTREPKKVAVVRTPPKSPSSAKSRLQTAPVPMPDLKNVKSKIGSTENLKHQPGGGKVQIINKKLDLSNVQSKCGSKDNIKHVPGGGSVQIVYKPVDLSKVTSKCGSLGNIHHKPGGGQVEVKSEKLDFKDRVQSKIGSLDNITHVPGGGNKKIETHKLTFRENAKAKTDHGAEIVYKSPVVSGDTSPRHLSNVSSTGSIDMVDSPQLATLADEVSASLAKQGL
row,SMILES,filament length
1,CN(C)c1ccc(C(=C2C=CC(=[N+](C)C)C=C2)c2ccc(N(C)C)cc2)cc1,50.3% (active)

# Same assay, conditions: His6-htau40 arachidonic acid fibrillization, TEM filament length; at 0.76 µM; stronger effect = lower value
row,SMILES,filament length
1,Cc1cc(-c2ccc(N=Nc3ccc4c(S(=O)(=O)O)cc(S(=O)(=O)O)c(N)c4c3O)c(C)c2)ccc1N=Nc1ccc2c(S(=O)(=O)O)cc(S(=O)(=O)O)c(N)c2c1O,91.8% (inactive)

# Same assay, conditions: His6-htau40 arachidonic acid fibrillization, TEM filament length; at 4 µM; stronger effect = lower value
row,SMILES,filament length
1,CN(C)c1ccc(/C=C2/C(=O)Nc3ccccc32)cc1,41.8% (active)

# Same assay, conditions: His6-htau40 arachidonic acid fibrillization, TEM filament length; at 6.4 µM; stronger effect = lower value
row,SMILES,filament length
1,N=C1C=CC(=C(c2ccc(N)cc2)c2ccc(N)cc2)C=C1,50.8% (active)

# Same assay, conditions: His6-htau40 arachidonic acid fibrillization, TEM filament length; at 8.2 µM; stronger effect = lower value
row,SMILES,filament length
1,COc1cccc2c1C(=N)c1c(O)c3c(c(O)c1C2=O)C[C@](O)(C(C)=O)C[C@@H]3O[C@H]1C[C@H](N)[C@@H](O)[C@H](C)O1,86.9% (inactive)

# Same assay, conditions: His6-htau40 arachidonic acid fibrillization, TEM filament length; at 8.4 µM; stronger effect = lower value
row,SMILES,filament length
1,Cc1ccc2nc(-c3ccc(N=Nc4cc(S(=O)(=O)O)c5ccccc5c4O)cc3)sc2c1S(=O)(=O)O,111% (inactive)

# Same assay, conditions: His6-htau40 arachidonic acid fibrillization, TEM filament length; filament length at lower concentration; at 0.18 µM; stronger effect = lower value
row,SMILES,filament length [%]
1,CN(C)c1ccc(C(=C2C=CC(=[N+](C)C)C=C2)c2ccc(N(C)C)cc2)cc1,109

# Same assay, conditions: His6-htau40 arachidonic acid fibrillization, TEM filament length; filament length at lower concentration; at 0.19 µM; stronger effect = lower value
row,SMILES,filament length [%]
1,Cc1cc(-c2ccc(N=Nc3ccc4c(S(=O)(=O)O)cc(S(=O)(=O)O)c(N)c4c3O)c(C)c2)ccc1N=Nc1ccc2c(S(=O)(=O)O)cc(S(=O)(=O)O)c(N)c2c1O,116

# Same assay, conditions: His6-htau40 arachidonic acid fibrillization, TEM filament length; filament length at lower concentration; at 1 µM; stronger effect = lower value
row,SMILES,filament length [%]
1,CN(C)c1ccc(/C=C2/C(=O)Nc3ccccc32)cc1,94.5

# Same assay, conditions: His6-htau40 arachidonic acid fibrillization, TEM filament length; filament length at lower concentration; at 1.6 µM; stronger effect = lower value
row,SMILES,filament length [%]
1,N=C1C=CC(=C(c2ccc(N)cc2)c2ccc(N)cc2)C=C1,114

# Same assay, conditions: His6-htau40 arachidonic acid fibrillization, TEM filament length; filament length at lower concentration; at 2.1 µM; stronger effect = lower value
row,SMILES,filament length [%]
1,COc1cccc2c1C(=N)c1c(O)c3c(c(O)c1C2=O)C[C@](O)(C(C)=O)C[C@@H]3O[C@H]1C[C@H](N)[C@@H](O)[C@H](C)O1,91.3
2,Cc1ccc2nc(-c3ccc(N=Nc4cc(S(=O)(=O)O)c5ccccc5c4O)cc3)sc2c1S(=O)(=O)O,100
